Experimental data: PubChem BioAssay AID504545 (Broad Institute, 2011)
Measured potencies and affinities stand elsewhere. Results filed as inconclusive are left out. Activity calls are given as the source filed them. The rule behind the calls is not given here.

target: Cyclin-dependent kinase 5 activator 1 (Homo sapiens) + Cyclin-dependent kinase 5 (Homo sapiens) (UniProt Q15078+Q00535); test: blockade of human CDK5 activity – biochemical, cherry-picked samples, set 2, dose response (AID 504545); details: CDK5/p35 kinase activity, biochemical plate reader; series mostly up to 30 µM; activity change, negative = inhibition: at the top concentration
Sequence (Q00535 whole entry, looked up): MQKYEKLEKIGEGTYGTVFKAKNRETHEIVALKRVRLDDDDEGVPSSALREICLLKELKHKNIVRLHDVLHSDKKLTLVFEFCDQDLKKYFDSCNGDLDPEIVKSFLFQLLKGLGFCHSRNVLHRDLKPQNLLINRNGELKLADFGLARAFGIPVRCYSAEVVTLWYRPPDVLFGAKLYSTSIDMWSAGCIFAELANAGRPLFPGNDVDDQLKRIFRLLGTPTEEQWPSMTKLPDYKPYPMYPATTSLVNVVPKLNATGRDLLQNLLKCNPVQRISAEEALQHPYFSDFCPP
Sequence (Q15078 whole entry, looked up): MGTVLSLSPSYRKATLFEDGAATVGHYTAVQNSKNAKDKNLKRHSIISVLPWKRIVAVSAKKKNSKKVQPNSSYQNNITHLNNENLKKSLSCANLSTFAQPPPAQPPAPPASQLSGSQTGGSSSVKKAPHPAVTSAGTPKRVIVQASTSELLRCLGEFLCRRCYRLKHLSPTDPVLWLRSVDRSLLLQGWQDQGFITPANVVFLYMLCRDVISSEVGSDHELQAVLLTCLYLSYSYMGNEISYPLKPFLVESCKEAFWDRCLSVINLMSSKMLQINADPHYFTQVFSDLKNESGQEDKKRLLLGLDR

Activity change, negative = inhibition, inactive:
Oc1ccc(C=NNc2ccccn2)c(O)c1 -16.7%, Cc1ccc(Nc2nc(NCCO)nc3c2cnn3C)cc1Cl -6.44%, O=C(NNC(=O)c1cccs1)c1ccccc1 -8.86%, COc1cc(OC)c(C(=O)N2CCN(c3ccccn3)CC2)cc1OC 4.37%, Nc1ncnc2c1ncn2C1OC(CO)C(O)C1O (centres undefined) -1.99%, COc1ccccc1C(=O)N1CCN(c2ccccn2)CC1 -5.86%, O=C(c1ccc2c(c1)OCO2)N1CCN(c2ccccn2)CC1 13.9%, S=C(c1ccc(OCc2ccccc2)cc1)N1CCCC1 -1.92%, Cc1nc(Nc2ccccc2)sc1C(=O)c1ccccc1 -4.27%, COc1cc(OC)cc(C(=O)N2CCN(c3ccccn3)CC2)c1 1.08%, Clc1cnc(N/N=C/c2ccncc2)c(Cl)c1 -12.7%, CCOc1cc(C(=O)N2CCN(c3ccccn3)CC2)cc(OCC)c1OCC 3.8%, Clc1cccc(Cl)c1/C=N/Nc1c(Cl)cncc1Cl -9.72%, Cc1ccc2[nH]c(C(F)(F)F)cc(=O)c2c1 12.4%, COc1cccc(C(=O)N2CCN(c3ccccn3)CC2)c1 11.5%, Cc1nn(-c2ccccn2)c2c1C(=O)CC(C)(C)C2Br (centres undefined) 5.29%, Clc1ccc(N/N=C/c2ccncc2)cc1Cl -9.21%, COc1cccc(OC)c1C(=O)N1CCN(c2ccccn2)CC1 7.96%, O=C(c1ccc2c(c1)OCCO2)N1CCN(c2ccccn2)CC1 18.1%, CC(C)(C)c1ccc(C(=O)O/N=C(\N)c2ccccn2)cc1 11.4%, Cc1cccc(/N=C/c2c(O)ccc3oc4c(c23)CCCC4)n1 4.05%, Cc1ccc2nc(Cl)c(C#N)cc2c1 8.05%, COc1ccc(C(=O)N2CCN(c3ccccn3)CC2)cc1 7.99%, CCN1C(=O)/C(=C2/Sc3ccc(OC)cc3N2C)SC1=Nc1cccc(O)c1 13%, CCNc1nc(Nc2ccc(C)c(Cl)c2)c2cnn(C)c2n1 10.2%, NC(=S)N/N=C/c1c(O)c(Br)cc2oc3c(c12)CCCC3 -15.6%, O=C(NNC(=O)c1ccco1)c1ccccc1 1.86%, CC(C)n1cnc2c(N(C)c3cccc(Cl)c3)nc(N(CCO)CCO)nc21 3.33%, Oc1cccc(C=NNc2ccccn2)c1 7.41%
